Measurements taken from PubChem BioAssay AID1159580 (chemical genetic matrix, 2015).
Hit rate of the full screen: of about 5,500 compounds, about 2,000 (36%) were called active. Roughly 18% stayed inconclusive and do not appear here. Cut-off read from the data, not from the text of the source: active = normalized growth mostly below about 0.91 (no sharp cut-off); inconclusive = no clear call, values can overlap the other calls; inactive = mostly above about 0.92. Some of the results follow.

Test: chemical genetic growth profiling, strain panel (AID 1159580);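 note: tested at 20 µM; growth read once vehicle control cultures reached saturation at 30 °C; 1 = growth at the plate median or of vehicle wells; lower values mean less growth of the strain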
Details: S. cerevisiae deletion strains, growth OD

Measured: normalized growth

C[C@]12CCC3C(CC[C@H]4C[C@H](OS(=O)(=O)O)CC[C@]34C)C1CCC2=O (some centres not stated)
active: locus YOR265W, strain rbl2, active compounds read low 1.08 [resistant]
inactive: locus YAL021C, strain ccr4, active compounds read low 1.02 | locus YAL026C, strain drs2, active compounds read low 1.05 | locus YAL030W, strain snc1, active compounds read low 1.05 | locus YBL061C, strain skt5, active compounds read low 1.05 | locus YBR009C, strain hhf1, active compounds read low 1.06 | locus YBR023C, strain chs3, active compounds read low 1.05 | locus YBR171W, strain sec66, active compounds read low 1.08 | locus YBR231C, strain swc5, active compounds read low 1.06 | locus YBR279W, strain paf1, active compounds read low 1.03 | locus YCL011C, strain gbp2, active compounds read low 1.05 | locus YCL016C, strain dcc1, active compounds read low 1.04 | locus YCL061C, strain MRC1, active compounds read low 1.05 | locus YCL069W, strain vba3, active compounds read low 1.04 | locus YCR088W, strain abp1, active compounds read low 1.04 | locus YDL005C, strain med2, active compounds read low 1.06 | locus YDL040C, strain nat1, active compounds read low 1.04 | locus YDR001C, strain nth1, active compounds read low 1.04 | locus YDR069C, strain doa4, active compounds read low 1.05 | locus YDR137W, strain rgp1, active compounds read low 1.05 | locus YDR159W, strain sac3, active compounds read low 1.08 | locus YDR195W, strain ref2 1.06 | locus YDR297W, strain sur2, active compounds read low 1.05 | locus YDR334W, strain swr1, active compounds read low 1.05 | locus YDR335W, strain msn5, active compounds read low 1.04 | locus YDR392W, strain spt3, active compounds read low 1.07 | locus YEL003W, strain gim4, active compounds read low 1.03 | locus YEL037C, strain rad23, active compounds read low 1.04 | locus YEL061C, strain CIN8 (second series), active compounds read low 1.05 | locus YER015W, strain faa2, active compounds read low 1.05 | locus YER016W, strain bim1, active compounds read low 1.04 | locus YER111C, strain swi4, active compounds read low 1.06 | locus YER155C, strain BEM2 (second series), active compounds read low 1.06 | locus YFR010W, strain ubp6, active compounds read low 1.05 | locus YGL167C, strain pmr1, active compounds read low 1.06 | locus YGL173C, strain kem1, active compounds read low 1.04 | locus YGL227W, strain vid30, active compounds read low 1.05 | locus YGL240W, strain doc1, active compounds read low 1.04 | locus YGL253W, strain hxk2, active compounds read low 1.04 | locus YHR013C, strain ard1, active compounds read low 1.12 | locus YHR027C, strain rpn1, active compounds read low 1.05 | locus YHR142W, strain chs7, active compounds read low 1.05 | locus YJL092W, strain hpr5, active compounds read low 1.05 | locus YJL095W, strain BCK1 (second series), active compounds read low 1.04 | locus YJL115W, strain asf1, active compounds read low 1.06 | locus YJL129C, strain trk1, active compounds read low 1.11 | locus YJL154C, strain vps35, active compounds read low 1.04 | locus YJL164C, strain tpk1, active compounds read low 1.05 | locus YJL166W, strain qcr8, active compounds read low 1.05 | locus YJL187C, strain SWE1, active compounds read low 1.05 | locus YKL160W, strain elf1, active compounds read low 1.03 | locus YKR026C, strain gcn3, active compounds read low 1.06 | locus YKR091W, strain srl3, active compounds read low 1.04 | locus YLL001W, strain dnm1, active compounds read low 1.05 | locus YLL026W, active compounds read low 1.05 | locus YLL041C, strain sdh2, active compounds read low 1.05 | locus YLR027C, strain aat2, active compounds read low 1.05 | locus YLR221C, strain rsa3, active compounds read low 1.05 | locus YLR258W, strain gsy2, active compounds read low 1.06 | locus YLR262C, strain YPT6 (second series), active compounds read low 1.04 | locus YLR320W, strain mms22, active compounds read low 1.06 | locus YLR342W, strain FKS1, active compounds read low 1.06 | locus YLR357W, strain rsc2, active compounds read low 1.06 | locus YLR370C, strain arc18, active compounds read low 1.05 | locus YLR384C, strain iki3, active compounds read low 1.05 | locus YML120C, strain ndi1, active compounds read low 1.05 | locus YMR058W, strain fet3, active compounds read low 1.04 | locus YMR125W, strain sto1, active compounds read low 1.05 | locus YMR129W, active compounds read low 1.05 | locus YMR205C, strain PFK2, active compounds read low 1.07 | locus YMR231W, strain pep5, active compounds read low 1.03 | locus YNL071W, strain lat1, active compounds read low 1.05 | locus YNL209W, strain ssb2, active compounds read low 1.04 | locus YNL248C, strain rpa49, active compounds read low 1.04 | locus YNL322C, strain KRE1 (second series), active compounds read low 1.04 | locus YNR049C, strain mso1, active compounds read low 1.05 | locus YOR001W, strain rrp6, active compounds read low 1.04 | locus YOR070C, strain gyp1, active compounds read low 1.06 | locus YOR080W, strain dia2, active compounds read low 1.07 | locus YOR083W, strain WHI5, active compounds read low 1.04 | locus YOR106W, strain vam3, active compounds read low 1.03 | locus YOR270C, strain vph1, active compounds read low 1.1 | locus YOR290C, strain snf2, active compounds read low 1.04 | locus YPL051W, strain arl3, active compounds read low 1.05 | locus YPL078C, strain atp4, active compounds read low 1.03 | locus YPL106C, strain sse1, active compounds read low 1.1 | locus YPL240C, strain hsp82, active compounds read low 1.04
